Records with an inconclusive call do not appear. Unmarked numbers belong to inactive results. Calls of active or inactive are those of the source. Calls follow the shape of the dose curve; as a rule, active = well fitted curve in the direction sought with a large enough effect; inconclusive = small, poorly fitted or top-dose-only effect, or another doubt; inactive = no such curve, though single readings can be large; an effect the other way counts as inactive or inconclusive.

Results on 38 molecules are retold here after PubChem BioAssay (NCATS).

Test [1] can be described thus: qHTS to identify inhibitors of the type 1 interferon - major histocompatibility complex class I in skeletal muscle: primary screen against the NCATS Pharmaceutical Collection (AID 1347407).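 Also: luminescence of HiBiT knocked into endogenous HLA-B as interferon-induced MHC class I level; % is scaled to controls: 0 for no effect and ±100 for the full control effect.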 In outline: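 Cells were seeded with 4 ng/ml IFN-beta, incubated 1 h, then dosed with compounds over eight 1:5 steps up to 46 uM final. After 24 h at 37 C, HiBiT lytic reagent was added and luminescence read after 10 min lysis in the dark.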
A general note: qHTS replaces the single test concentration by a dilution series.

Test [2] deals with Protein phosphatase 1D (Homo sapiens) (UniProt O15297). The experiment in a line: Rhodamine-PBP qHTS Assay for Modulators of WT P53-Induced Phosphatase 1 (WIP1) (AID 1347425). Also: % of control where 0% means no effect. The method in brief:
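5 nM WIP1 + 10 uM Rh-PBP, 50 mM Tris pH 7.5, 30 mM MgCl2, 1 mM TCEP, 0.1 mM EGTA, BSA; cpds pinned, 1 hr RT; + 10 uM phosphopeptide; fluorescence 1-min reads x 11 min; delta = f1 - f0.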

A short description of test [3]: Primary qHTS for inhibitors of La Crosse Virus (LACV) - induced cell death in SH-SY5Y cells (AID 1508616).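 Also: top concentration of the series differs between compounds; 0% = infected DMSO wells and 100% = uninfected DMSO wells; higher means more rescue of cells from virus-induced death.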 In outline: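 Luminescent ATP readout (ATPLite 1step, 5 min room temperature) measured rescue from LACV-induced death after 6 days of infection at 0.01 MOI; normalized to infected DMSO wells and uninfected DMSO wells.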
For test [4], the target named is Calcium and integrin-binding protein 1 (Homo sapiens) (UniProt Q99828). Put plainly: Confirmatory qHTS for Identification of Calcium Integrin Binding Protein 1 (CIB1) Competitor (AID 1508617). Also: % is scaled to controls: 0 for no effect and ±100 for the full control effect; nearly all actives have a fitted effect of over 65% in size. The text has this: Assay Provider: Ulhas P. Naik, PhD
Chain of Calcium and integrin-binding protein 1 (Homo sapiens) (Q99828 whole entry, looked up): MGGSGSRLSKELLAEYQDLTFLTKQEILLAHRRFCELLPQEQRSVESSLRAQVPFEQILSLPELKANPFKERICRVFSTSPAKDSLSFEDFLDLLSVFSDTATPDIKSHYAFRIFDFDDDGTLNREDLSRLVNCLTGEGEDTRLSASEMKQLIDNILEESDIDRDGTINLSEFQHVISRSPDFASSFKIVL
Sidney Kimmel Medical College
Thomas Jefferson University, Philadelphia, PA
Primary function of platelets is to maintain hemostasis. At the site of vascular injury, platelets adhere to adhesive proteins such as collagen and von Willebrand factor. Adherent platelets are activated and generate soluble platelet agonists such as thrombin, ADP and thromboxane A2. Following exposure of circulating platelets to these agonists, results in platelet shape change, granule secretion and activation of platelet integrin alphaIIb-beta3. Ligand binding to activated integrin alphaIIb-beta3 triggers outside-in signaling, leading to platelet aggregation, stabilization of platelet plug, and clot retraction. Upon atherosclerotic plaque rupture also causes platelet plug formation, which underlies a number of cardiovascular diseases such as myocardial infraction and stroke. A number of anti-platelet drugs such as aspirin, clopidogrel, prasugrel, vorapaxar, and eptifibatide are currently available to prevent the thrombotic complications. However, these anti-platelet agents have several limitations including inherent variability in individual responses, developing resistance, and serious bleeding side effects. […]
To develop fluorescence polarization (FP) assay using fluorescently labeled alphaIIb peptide and CIB1 protein. […]
7; Detection; Ex 480/ Em 540; ViewLux Fluorescence Read […]

The target in test [5] is Protein phosphatase 1D (Homo sapiens) (UniProt O15297). Put plainly: RapidFire Mass Spectrometry qHTS Assay for Modulators of WT P53-Induced Phosphatase 1 (WIP1) (AID 1347424).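 Also: amount of dephosphorylated VEPPL-S-QETFS peptide product formed by WIP1; series mostly up to about 63 µM; plate controls were DMSO wells for no effect and GSK830371 inhibitor control at 10 µM for full effect.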 In outline:
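10 nM WIP1 preincubated with compounds 1 hr at room temperature in pH 7.5 Tris buffer with 30 mM MgCl2, 1 mM TCEP; 2 uM VEPPL-pS-QETFS phosphopeptide for 5 min, formic acid quench; dephosphorylated product quantified by RapidFire MS against labelled standard.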

Test [6] has as its target Calcium and integrin-binding protein 1 (Homo sapiens) (UniProt Q99828). The experiment in a line: Primary qHTS for Identification of Calcium Integrin Binding Protein 1 (CIB1) Competitor (AID 1508620).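 Also: GST tagged CIB1 binding a fluorescein labelled alphaIIb integrin peptide tracer; top concentration of the series differs between compounds; % is scaled to controls: 0 for no effect and ±100 for the full control effect.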 The method in brief:
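Fluorescence polarization competition: GST-tagged CIB1 (1 uM final) preincubated with compound 15 min at room temperature, then FITC-labelled alphaIIb peptide (100 nM final) added. After 15 min at room temperature, polarization read at Ex 480/Em 540.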

A short description of test [7]: Counterscreen qHTS for small molecule stabilizers of the endoplasmic reticulum resident proteome: GLuc-NoTag assay (AID 1508627).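 Also: SH-SY5Y cells given compound then 100 nM thapsigargin to empty ER calcium; series mostly up to about 76 µM; 0% = thapsigargin alone and -100% = DMSO vehicle control.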 The method in brief:
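SH-SY5Y cells stably expressing constitutively secreted GLuc without SERCaMP tag, exposed to compound for 19 hr, then to 100 nM thapsigargin for 4 hr at 37C. Medium luciferase was read by coelenterazine luminescence without lysis.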
In general terms: A counterscreen serves to expose hits that act by an unwanted route or on another target.

Test [8] can be described thus: Confirmatory qHTS for small molecule stabilizers of the endoplasmic reticulum resident proteome: Secreted ER Calcium Modulated Protein (SERCaMP) assay (AID 1508628). Also: nearly all actives have a fitted effect of over 40% in size. Also: potency is read from the fitted curve at half-maximal effect. In outline: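 We seeded SH-SY5Y-GLuc-SERCaMP cells, added compounds (three concentrations in the primary run, eleven up to 76.6 uM in confirmation), incubated 16 h, depleted ER calcium with thapsigargin, and read luciferase 4 h later.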

Test [9] is described as follows: Cell Viability qHTS for small molecule stabilizers of the endoplasmic reticulum resident proteome (AID 1508629).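 Also: human SH-SY5Y neuroblastoma cells carrying the GLuc-SERCaMP reporter; compound exposure about 46 h in total before the viability read; % is scaled to controls: 0 for no effect and ±100 for the full control effect.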 Conditions: cell viability counter-screen, 100 nM thapsigargin for final 4 h.

Chain of Protein phosphatase 1D (Homo sapiens) (O15297 whole entry, looked up): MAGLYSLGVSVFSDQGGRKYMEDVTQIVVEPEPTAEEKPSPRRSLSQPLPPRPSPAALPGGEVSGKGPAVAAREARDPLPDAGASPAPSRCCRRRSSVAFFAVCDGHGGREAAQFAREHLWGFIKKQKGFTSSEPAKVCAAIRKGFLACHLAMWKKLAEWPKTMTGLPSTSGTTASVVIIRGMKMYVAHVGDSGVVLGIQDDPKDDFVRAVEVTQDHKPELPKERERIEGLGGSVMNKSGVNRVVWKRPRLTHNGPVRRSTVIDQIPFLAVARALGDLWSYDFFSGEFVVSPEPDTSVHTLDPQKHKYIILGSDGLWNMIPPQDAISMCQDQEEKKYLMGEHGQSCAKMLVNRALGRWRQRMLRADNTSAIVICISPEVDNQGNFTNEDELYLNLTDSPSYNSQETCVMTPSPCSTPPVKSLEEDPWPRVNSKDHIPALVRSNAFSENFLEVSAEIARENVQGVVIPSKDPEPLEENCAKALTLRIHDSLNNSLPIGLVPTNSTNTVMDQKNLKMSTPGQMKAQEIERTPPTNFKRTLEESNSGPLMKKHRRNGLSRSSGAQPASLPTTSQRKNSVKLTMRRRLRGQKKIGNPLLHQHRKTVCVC

As for `O=C(O)Cc1ccc(CCNS(=O)(=O)c2ccc(Cl)cc2)cc1`, the molecule was called inactive in test [1], in [2], in test [3] and in test [4].

For `Cc1ccsc1/C=C/C1=NCCCN1C`, the call in test [1], in test [5], in test [3] and in test [6] was inactive.

Turning to `OCC(O)CS` (centres undefined), the molecule was called inactive in test [1], in [5], in [3] and in test [6].

On to `CN(C/C=C/C#CC(C)(C)C)Cc1cccc2ccccc12`, for which the molecule was called inactive in test [1], in [5], in [2], in test [3] and in [6].

`CCN(CC)C(=O)c1cccc(C)c1`: the result in test [1], in test [5], in test [2], in test [3], in [6] and in test [7] was inactive. The Potency result in test [8] is “inactive”. Besides, the max response in test [9] was 12.2%.

As to `CC(=O)Oc1cccc(C)c1`, the outcome in test [1], in test [5], in [3] and in [6] was inactive.

With `Cc1cc(C)c(NC(=O)CN(CC(=O)O)CC(=O)O)c(C)c1Br`, the molecule was called inactive in test [1], in test [5], in [2], in test [3] and in test [6].

On to `CCCCCCCCCCC(CO)CCCCCCCC` (centres undefined), for which the molecule was classed as inactive in test [1], in test [5], in [3] and in [6].

Consider `Cc1cc(OI)c(C(C)C)cc1-c1cc(C(C)C)c(OI)cc1C`, for which the result in test [1], in test [5], in test [3] and in test [6] was inactive.

Take `Cc1ccc(C(C)C)c(O)c1`: the outcome in test [1], in test [5], in test [3] and in test [6] was inactive.

On to `CC(=O)N[C@H]1[C@H]([C@H](O)[C@H](O)CO)OC(C(=O)O)=C[C@@H]1N=C(N)N`, for which the outcome in [1], in test [5], in test [2], in test [3] and in test [6] was inactive.

In the case of `Nc1ccncc1N`, the molecule was classed as inactive in [1], in test [2] and in [3].

Take `Cc1cc(C)nc(NS(=O)(=O)c2ccc(N)cc2)n1`: the molecule was called inactive in test [1], in test [5], in [3] and in test [6].

For the molecule `NS(=O)(=O)c1ccc(C(=O)O)cc1`, the call in test [1], in test [5], in [3] and in [6] was inactive.

On to `CCN(CC)CC1CCCCN1CC(=O)N1c2ccccc2C(=O)Nc2cccnc21` (centres undefined), for which the call in test [1], in test [5], in [2], in test [3] and in [6] was inactive.

Regarding `CC(=O)Nc1ccc(C(=O)O)cc1`, the call in [1], in test [5], in test [3] and in test [6] was inactive.

In the case of `Nc1ncnc(Nc2ccccc2)n1`, the outcome in [1], in test [5], in test [3] and in [6] was inactive.

Consider `NC(=O)NC1NC(=O)NC1=O` (centres undefined), for which the molecule was called inactive in test [1], in [5], in [3] and in [6].

Turning to `NC(=O)N[C@@H](CCC(=O)O)C(=O)O`, the outcome in [1], in test [5], in test [3] and in test [6] was inactive.

In the case of `CCCCCCCCCCCCCCCCN`, the outcome in test [1], in test [5], in test [3] and in test [6] was inactive.

`COc1ccc(C(=O)N2CCN(CC(=O)N3CCOCC3)CC2)cc1`: the molecule was classed as inactive in [1], in [5], in test [2], in test [3], in test [6] and in test [7]. Moreover, in test [8], the Potency result was “inactive”. For the same molecule, in test [9], the max response is 17.3%.

`CC(C)=CCC/C(C)=C/CO`: the molecule was classed as inactive in test [1], in [2], in [3] and in [6].

Consider `COc1ccc(C(=O)NCc2ccc(OCCN(C)C)cc2)cc1OC`, for which the outcome in test [1], in test [2], in test [3] and in test [6] was inactive.

In the case of `OC(CCN1CCCC1)(c1ccccc1)C1CCCCC1` (centres undefined), the outcome in [1], in test [2] and in test [3] was inactive. For the same molecule, the Potency in [8] was 3.98 µM (active).

Regarding `Cc1cc(=O)[nH]c(=S)[nH]1`, the outcome in test [1], in test [2], in [3] and in test [6] was inactive.

With `C[N+](C)(C)CC[N+]1(C)Cc2c(Cl)c(Cl)c(Cl)c(Cl)c2C1`, the molecule was called inactive in [1], in [2], in test [3] and in [6].

For the molecule `COc1ccc(O)cc1`, the molecule was called inactive in test [1], in [3] and in test [6].

On to `CC(=O)N[C@@H](Cc1ccc(O)cc1)C(=O)O`, for which the molecule was classed as inactive in test [1], in test [2], in test [3] and in test [6].

`O=C(NCCCN1CCOCC1)c1ccc(Cl)cc1`: the result in test [1], in test [2], in [3] and in test [6] was inactive.

`OC[C@@H](O)[C@@H](O)[C@H](O)[C@H](O)CO`: the molecule was classed as inactive in test [1], in test [2], in [3] and in test [6].

Take `O=C(CN1CCNCC1)NC1CCCCC1`: the molecule was called inactive in test [1], in test [2], in test [3] and in [6].

`CC[N+](CC)(CC(=O)Nc1c(C)cccc1C)Cc1ccccc1`: the molecule was called inactive in test [1], in [3] and in [6].

As to `Cn1cc(C(=O)[C@@H]2CCc3nc[nH]c3C2)c2ccccc21`, the result in test [1], in [3], in test [6] and in test [7] was inactive. Further, in test [9], the max response was 11.5%.

`Cc1cc(O)cc(C)c1Cl`: the call in [1], in [2], in test [3] and in test [6] was inactive.

Take `C[C@]1(Cn2ccnn2)[C@H](C(=O)O)N2C(=O)C[C@H]2S1(=O)=O`: the molecule was called inactive in [1], in [2], in test [3] and in test [6].

As for `CC1(c2ccccc2)OC(C(=O)O)=CC1=O` (centres undefined), the result in test [1], in test [3] and in [6] was inactive.

With `COc1ccccc1Oc1c(NS(=O)(=O)c2ccc(C(C)(C)C)cc2)nc(-c2ncccn2)nc1OCCO`, the molecule was called inactive in test [1], in test [2], in test [3] and in test [6].

As to `CC1(C)[C@@H](OC(=O)CCC(=O)O)CC[C@]2(C)[C@H]3C(=O)C=C4[C@@H]5C[C@@](C)(C(=O)O)CC[C@]5(C)CC[C@@]4(C)[C@]3(C)CC[C@@H]12`, the result in test [1] and in test [3] was inactive.
